Each structure is given as a SMILES string. Results filed as inconclusive are left out. Active and inactive are the calls of the source. Calls come from the whole dose curve.

Sequence of Vitamin D3 receptor (Homo sapiens) (P11473 whole entry, looked up): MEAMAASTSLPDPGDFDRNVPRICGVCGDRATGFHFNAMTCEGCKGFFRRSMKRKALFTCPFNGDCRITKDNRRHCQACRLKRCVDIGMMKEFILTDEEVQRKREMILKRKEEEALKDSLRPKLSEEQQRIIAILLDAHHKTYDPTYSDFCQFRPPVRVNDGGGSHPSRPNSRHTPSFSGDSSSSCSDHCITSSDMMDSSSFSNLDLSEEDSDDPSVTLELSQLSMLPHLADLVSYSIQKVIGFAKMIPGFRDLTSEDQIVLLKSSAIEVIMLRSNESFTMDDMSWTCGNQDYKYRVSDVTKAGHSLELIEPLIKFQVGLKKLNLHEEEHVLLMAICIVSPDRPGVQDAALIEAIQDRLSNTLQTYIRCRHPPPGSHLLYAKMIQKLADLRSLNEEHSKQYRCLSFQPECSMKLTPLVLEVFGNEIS

The assay has as its target Vitamin D3 receptor (Homo sapiens) (UniProt P11473). In words: qHTS assay for small molecule agonists of vitamin D receptor signaling (AID 588543). Conditions: HEK293T VDR-UAS-bla, beta-lactamase ratio, 16 h; series mostly up to 76.8 µM. An excerpt:
NIH Chemical Genomics Center [NCGC]
U.S. Environmental Protection Agency [EPA]
National Institutes of Environmental Health Sciences [NIEHS]
National Toxicology Program [NTP]
The Vitamin D receptor (VDR) is a member of nuclear hormone receptor superfamily and it plays a critical role in calcium homeostasis and bone metabolism. It plays a role in inducing cell differentiation, inhibiting cell growth and in thrombogenicity. So, VDR that mediates these effects represents a pharmacological target in prevention and treatment of hyperproliferative malignancies, such as cancer and psoriasis, cardiovascular, immunological, inflammatory and renal diseases etc.
NCGC Assay Protocol Summary
Using a beta-lactamase reporter-gene under control of Vitamin D receptor (VDR) response element, a cell-based assay [GeneBLAzer (VDR -UAS-bla assay developed by Invitrogen] was used to measure VDR ligands signaling. GeneBLAzer VDR -UAS-bla HEK293T cells were used with assay medium containing 2% charcoal-stripped FBS. The assay was performed in clear bottom black Greiner 1536-well plates. 1-alpha,25-Dihydroxy vitaminD3 was used as a positive control in the screen. Library compounds were measured for their ability to stimulate the reporter gene activity. Compounds were screened in a titration series in 1536-well format. The fluorescence intensity (405 nm excitation, 460/530 nm emission) was measured using an EnVision plate reader. Data was normalized relative to 1-alpha,25-Dihydroxy vitaminD3 control (50 nM, 100%) and DMSO only wells (basal, 0%). Concentration-response titration points for each compound were fitted to the Hill equation yielding concentrations of half-maximal stimulation (EC50) and maximal response (efficacy) values.
qHTS protocol for VDR beta-lactamase assay in agonist mode
[Step] [Parameter] [Value] [Description]
1. Reagent; 6 uL; 2000 cells/well
2. Incubation; 37 C for 5 hrs
4. Controls (1-alpha,25-Dihydroxy vitaminD3); 23 nL,
- Final concentrations of 50 nM and 15 nM in two columns
5. Incubation; 37 C for 16 hrs
6. Detection reagent; 1 uL of CCF4-dye
7. Incubation; RT for 2 hrs
8. Detection; Fluorescence; Envision plate reader
For `S=C([S-])NCCNC(=S)[S-].S=C([S-])NCCNC(=S)[S-].[Mn+2].[Zn+2]`, the result was inactive. The same measure for `Cc1ccc(N)c(S(=O)(=O)O)c1`: “inactive”; for `NNS(=O)(=O)c1ccc(Oc2ccc(S(=O)(=O)NN)cc2)cc1`: “inactive”.

Take `COc1ccc(OC)c(OC)c1`: the outcome was inactive.

`O=C(O)c1ccc2c(c1)C(=O)OC2=O`: the result was inactive. As for `O=C(Cl)c1cc(Cl)cc(Cl)c1`, the entry is “inactive”; as for `CCOC(=O)[C@H](C)Oc1ccc(Oc2nc3ccc(Cl)cc3o2)cc1`, “inactive”. As for `CCCN(CCC)c1c([N+](=O)[O-])cc(C(F)(F)F)c(N)c1[N+](=O)[O-]`, the entry is “inactive”; as for `CCC(O)OCCCOC` (stereo not given), “inactive”; as for `Cc1ccc(N=Nc2c(O)ccc3ccccc23)c([N+](=O)[O-])c1`, “inactive”. The same measure for `Cn1sccc1=O`: “inactive”; for `CC(C)=CCC[C@@H](C)[C@H]1CC[C@@]2(C)C3=C(CC[C@]12C)[C@@]1(C)CC[C@H](O)C(C)(C)[C@@H]1CC3`: “inactive”. For `CN(C)c1ccc(C(c2ccccc2)c2ccc(N(C)C)cc2)cc1`, the result was inactive. The same measure for `CC(C)c1ccc2cc(C(C)C)ccc2c1`: “inactive”.

Turning to `C[Si](C)(Cl)[Si](C)(C)Cl`, the result was inactive. As for `CN(C)c1nc(=O)n(C2CCC(O)CC2)c(=O)n1C` (stereo not given), the entry is “inactive”; as for `C=Cc1ccc(P(c2ccccc2)c2ccccc2)cc1`, “inactive”. Regarding `CCCCCCCC[Si](OCC)(OCC)OCC`, the result was inactive.

Consider `CCc1c(C(=O)O)c(=O)cnn1-c1ccc(Cl)cc1`, for which the result was inactive. As for `CCCCOCCOCCOC(=O)CCCCC(=O)OCCOCCOCCCC`, the result was inactive. As for `CCCCNS(=O)(=O)c1ccccc1`, the entry is “inactive”. As for `Cc1ccc(C(C)(C)C)c(O)c1`, the entry is “inactive”. As for `C=CC(=O)OCC(C)OCC(C)OCC(C)OC(=O)C=C` (stereo not given), the entry is “inactive”; as for `CC(C)c1cccc(C(C)C)c1`, “inactive”; as for `CCCCCCCCCCCCCCN(C)C`, “inactive”. `O=C(Nc1ccccc1)c1cc(Cl)ccc1O`: the outcome was inactive. The same measure for `CC(C)Cc1c(C(=O)O)c(C(F)F)nc(C(F)(F)F)c1C1=NCCS1`: “inactive”; for `CC(C)(C)c1ccc(O)c(C(C)(C)C)c1`: “inactive”; for `CCCCN(CCCC)CCCCCCN(CCCC)CCCC`: “inactive”. The same measure for `C=CC(=O)OCCOCC(CC)(COCCOC(=O)C=C)COCCOC(=O)C=C`: “inactive”; for `O=c1oc(=O)c2cc3c(=O)oc(=O)c3cc12`: “inactive”.

Take `Cl[Si](Cl)(c1ccccc1)c1ccccc1`: the outcome was inactive. The same measure for `COC(=O)c1c(Cl)nn(C)c1S(=O)(=O)NC(=O)Nc1nc(OC)cc(OC)n1`: “inactive”; for `COCCO`: “inactive”; for `CCCCCCCC/C=C\CCCCCCCC(=O)OC`: “inactive”. As for `COC(=O)c1ccccc1S(=O)(=O)NC(=O)Nc1nc(OC(F)F)cc(OC(F)F)n1`, the entry is “inactive”.

Consider `O=C=NCCCCCCN=C=O`, for which the result was inactive. In the case of `O=S(=O)(O)c1ccc(N=Nc2c(O)ccc3cc(S(=O)(=O)O)ccc23)cc1`, the result was inactive. As for `Oc1ccc(C(c2ccc(O)cc2)C(Cl)(Cl)Cl)cc1`, the result was inactive. Regarding `CCNc1nc(N)nc(Cl)n1`, the result was inactive.

The record behind these values is PubChem BioAssay (NCATS).
